Consider 16 compounds from PubChem BioAssay (EPA / NIEHS).

Values joined by “and” are separate entries in the source; they are usually repeats but may differ in a detail not shown here. Equal values may be shown once. Inconclusive results are not listed. Active and inactive are the calls of the source. Rule for the calls, unless noted: active = hit-call score of the fitted dose curve at least 0.9, where 1 is the maximum; inconclusive = response in the unintended direction; inactive = score below 0.9.

For assay [1], the target named is Norway rat Vesicular Monoamine Transporter (VMAT2), neurotransmitter transporter, Slc18a2 (gene 25549) (UniProt Q01827). Briefly: NVS_TR_rVMAT2: NovaScreen (NVS) Transporter Assay for Norway rat Vesicular Monoamine Transporter (VMAT2), neurotransmitter transporter (AID 2283376).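 Note: actives lower the bound radioligand signal below the DMSO level.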 The method in brief:
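Radioligand displacement binding on rat forebrain tissue preparation, filter-based scintillation read-out 1 hour after dosing. Primary screen in duplicate at 25 uM, then concentration series for actives; loss of signal versus DMSO.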

Assay [2] concerns the target human Norepinephrine Transporter (NET), SLC6A2 (gene 6530) (UniProt P23975). Briefly: NVS_TR_hNET: NovaScreen (NVS) Transporter Assay for human Norepinephrine Transporter (NET) (AID 2283377).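 For AC50: displacement of radioligand from human NET seen as loss of scintillation signal.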 The method in brief: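 Cell-free radioligand binding using CHO-derived membrane protein expressing human NET, read by filter scintillation counting 1 h after dosing; loss of signal vs DMSO. Initial duplicate screen at 25 uM, actives retested in concentration series.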

The target of assay [3] is Estrogen receptor beta (Homo sapiens) (UniProt Q92731). The assay can be described thus: OT_ER_ERbERb_1440: Odyssey Thera (OT) 24-hour HEK293T Protein-Complementation Assay for Estrogen Receptor-beta/-beta Homodimer (AID 2283380).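 Note: scored as signal increase over DMSO baseline for both agonists and antagonists.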 The method in brief: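 HEK293T cells stably expressing ER beta LBD (aa 310-547) homodimer fragment-complementation reporter, dosed 24 h. Cells formaldehyde-fixed, Draq5-stained; gain in nuclear (agonist) or nuclear plus cytoplasmic (antagonist) fluorescence versus DMSO read by laser scanning cytometry.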

Assay [4] concerns the target Estrogen receptor (Homo sapiens) (UniProt P03372). The assay can be described thus: OT_ERa_GFPERaERE_0480: Odyssey Thera (OT) 8-hour HeLa Transcription Induction Assay for Estrogen Receptor (AID 2283381; active = hit-call score of the fitted dose curve at least 0.9, where 1 is the maximum; inactive = score below 0.9). The method in brief:
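HeLa cells dosed with compound and imaged by fluorescence microscopy at 8 h; GFP induction from an ERE reporter quantified by high-content image analysis and fitted as gain of signal against DMSO baseline.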

The target is the same in assay [5]. Briefly: OT_ERa_GFPERaERE_0120: Odyssey Thera (OT) 2-hour HeLa Transcription Induction Assay for Estrogen Receptor (AID 2283382). The method in brief: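 HeLa cells were dosed with test chemical and read 2 hours later for GFP-ERα/ERE-linked fluorescent protein induction by fluorescence microscopy. Gain-of-signal was fitted relative to DMSO baseline, quantified by high content image analysis.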

Assay [6] deals with Bile acid receptor (Homo sapiens) (UniProt Q96RI1). The assay can be described thus: OT_FXR_FXRSRC1_0480: Odyssey Thera (OT) 8-hour HEK293T Protein-Complementation Assay for Farnesoid X receptor/SRC-1 Co-activator (AID 2283383). The method in brief: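 HEK293T cells expressing FXR and SRC-1 fused to reporter fragments were dosed with compound for 8 h; fluorescence from the reconstituted reporter marked co-activator recruitment. Gain of signal was fitted against the DMSO baseline.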

The target is the same in assay [7]. Briefly: OT_FXR_FXRSRC1_1440: Odyssey Thera (OT) 24-hour HEK293T Protein-Complementation Assay for Farnesoid X receptor/SRC-1 Co-activator (AID 2283384). The method in brief:
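HEK293T cells were dosed with compound and read 24 h later by fluorescence intensity from protein-fragment complementation reporting FXR/SRC-1 co-activator interaction. Gain of signal was fitted relative to DMSO negative control as baseline.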

Assay [8] has as its target Retinoic acid receptor RXR-alpha (Homo sapiens) (UniProt P19793). The assay can be described thus: OT_NURR1_NURR1RXRa_1440: Odyssey Thera (OT) 24-hour HEK293T Protein Complementation Assay for Nurr1/retinoid X receptor (RXR) (AID 2283386). The method in brief:
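HEK293T cells were dosed with compound and read 24 h later by fluorescence intensity in a protein-fragment complementation format, where Nurr1–RXRα interaction reconstitutes a split reporter. Activity was fitted as gain of signal relative to DMSO baseline.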

In assay [9] the target is Peroxisome proliferator-activated receptor gamma (Homo sapiens) (UniProt P37231). Briefly: OT_PPARg_PPARgSRC1_1440: Odyssey Thera (OT) 24-hour Protein-Complementation Assay for Peroxisome Proliferator-activated Receptor Gamma/ SRC-1 Co-activator (AID 2283388). The method in brief:
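HEK293T cells transiently transfected with PPARg and SRC-1 fused via (Gly4Ser)2 linker to split Venus YFP fragments (IFP1/IFP2) were dosed 24 h; fixed, Draq5-stained, imaged at 488/635 nm; nuclear/cytoplasmic fluorescence ratio scored versus DMSO baseline, gain-of-signal.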

Assay [10] can be described thus: CEETOX_H295R_OHPREG: CeeTox H295R High-throughput Steroidogenesis Assay for OH-Pregnenolone (OHPREG) (AID 2283434; active = hit-call score of the fitted dose curve at least 0.9, where 1 is the maximum; inactive = score below 0.9). Conditions: actives raise or lower the signal. The method in brief: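 H295R cells pre-stimulated 48 h with 10 uM forskolin, then exposed 48 h to chemical in 0.1% DMSO. 17alpha-hydroxypregnenolone in medium quantified by MTBE extraction and HPLC-MS/MS; bidirectional fit versus DMSO, viability checked by MTT.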

A short description of assay [11]: CEETOX_H295R_OHPROG: CeeTox H295R High-throughput Steroidogenesis Assay for OH-Progesterone (OHPROG) (AID 2283435; active = hit-call score of the fitted dose curve at least 0.9, where 1 is the maximum; inactive = score below 0.9). Conditions: actives raise or lower the signal. The method, boiled down:
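H295R human adrenal cells were prestimulated 48 h with 10 uM forskolin, then exposed 48 h to test chemical (0.1% DMSO final). 17alpha-hydroxyprogesterone in medium was measured by HPLC-MS/MS after MTBE extraction; bidirectional fitting vs DMSO.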

A short description of assay [12]: CEETOX_H295R_CORTIC: CeeTox H295R High-throughput Steroidogenesis Assay for Corticosterone (CORTIC) (AID 2283437; active = hit-call score of the fitted dose curve at least 0.9, where 1 is the maximum; inactive = score below 0.9;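 note: corticosterone secreted into medium quantified by mass spectrometry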). The following applies: actives raise or lower the signal. The method, boiled down:
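H295R adrenal cells prestimulated 48 hours with 10 uM forskolin, then exposed 48 hours to chemical in 0.1% DMSO. Corticosterone in medium measured by HPLC-MS/MS after MTBE extraction; MTT viability in the same wells; bidirectional fit versus DMSO.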

A short description of assay [13]: CEETOX_H295R_CORTISOL: CeeTox H295R High-throughput Steroidogenesis Assay for Cortisol (AID 2283438; active = hit-call score of the fitted dose curve at least 0.9, where 1 is the maximum; inactive = score below 0.9;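 note: cortisol secreted into medium quantified by LC-MS/MS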). Conditions: actives raise or lower the signal. The method in brief: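 H295R human adrenal cells were prestimulated 48 h with 10 uM forskolin, then exposed 48 h to test chemical (0.1% DMSO final). Medium cortisol was quantified by HPLC-MS/MS after MTBE extraction; bidirectional fitting relative to DMSO baseline.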

A short description of assay [14]: CEETOX_H295R_DOC: CeeTox H295R High-throughput Steroidogenesis Assay for DOC (AID 2283439; active = hit-call score of the fitted dose curve at least 0.9, where 1 is the maximum; inactive = score below 0.9). The following applies: actives raise or lower the signal. The method, boiled down:
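H295R adrenal cells prestimulated 48 h with 10 uM forskolin, then exposed 48 h to test chemical (0.1% DMSO final). Medium 11-deoxycorticosterone extracted with MTBE, quantified by HPLC-MS/MS; bidirectional fit versus DMSO baseline; MTT viability in same wells.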

Assay [15] in a line: CEETOX_H295R_ESTRADIOL: CeeTox H295R High-throughput Steroidogenesis Assay for Estradiol (AID 2283440; active = hit-call score of the fitted dose curve at least 0.9, where 1 is the maximum; inactive = score below 0.9;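 note: estradiol secreted into medium quantified by LC-MS/MS after dansyl derivatisation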). Conditions: actives raise or lower the signal. The method in brief:
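H295R adrenocortical cells were prestimulated with 10 uM forskolin for 48 h, then exposed to test chemical in 0.1% DMSO for 48 h. Medium estradiol was extracted with MTBE, dansyl-derivatized and quantified by HPLC-MS/MS; bidirectional fit versus DMSO.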

Assay [16] can be described thus: CEETOX_H295R_ESTRONE: CeeTox H295R High-throughput Steroidogenesis Assay for Estrone (AID 2283441; active = hit-call score of the fitted dose curve at least 0.9, where 1 is the maximum; inactive = score below 0.9;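 note: estrone secreted into medium measured by LC-MS/MS after dansyl derivatization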). Conditions: actives raise or lower the signal. The method, boiled down: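 H295R cells; 48 h forskolin (10 uM) prestimulation; 48 h compound exposure, 0.1% DMSO final. Medium estrone: MTBE extraction, dansyl derivatization, HPLC-MS/MS. Bidirectional fit vs DMSO.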

Assay [17] concerns the target mouse Estrogen Receptor alpha (Era), Esr1 (gene 13982) (UniProt P19785). Briefly: NVS_NR_mERa: NovaScreen (NVS) Nuclear Receptor Binding Assay for mouse Estrogen Receptor alpha (Era) (AID 2283378).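 Note: hit means loss of bound radioligand signal relative to DMSO.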 The method, boiled down: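 Cell-free radioligand binding with extracted mouse Era protein; competitive displacement of radiolabelled ligand, read by filter-based scintillation counting 18 hours after dosing. Loss of signal versus DMSO baseline taken as binding; single screening concentration 25 uM, actives followed in concentration series.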

The target in assay [18] is Peroxisome proliferator-activated receptor gamma (Homo sapiens) (UniProt P37231). The assay can be described thus: OT_PPARg_PPARgSRC1_0480: Odyssey Thera (OT) 8-hour Protein-Complementation Assay for Peroxisome Proliferator-activated Receptor Gamma / SRC-1 Co-activator (AID 2283387). The method in brief:
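HEK293T transiently transfected with PPARg and SRC-1 fused to Venus YFP fragments, compounds 8 h at 37C. Fixed, Draq5-stained cells imaged; nuclear/cytoplasmic 488 nm fluorescence ratio over at least 350 cells per image; gain fitted versus DMSO.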

Chain of Retinoic acid receptor RXR-alpha (Homo sapiens) (P19793 whole entry, looked up, the tested form may be a part): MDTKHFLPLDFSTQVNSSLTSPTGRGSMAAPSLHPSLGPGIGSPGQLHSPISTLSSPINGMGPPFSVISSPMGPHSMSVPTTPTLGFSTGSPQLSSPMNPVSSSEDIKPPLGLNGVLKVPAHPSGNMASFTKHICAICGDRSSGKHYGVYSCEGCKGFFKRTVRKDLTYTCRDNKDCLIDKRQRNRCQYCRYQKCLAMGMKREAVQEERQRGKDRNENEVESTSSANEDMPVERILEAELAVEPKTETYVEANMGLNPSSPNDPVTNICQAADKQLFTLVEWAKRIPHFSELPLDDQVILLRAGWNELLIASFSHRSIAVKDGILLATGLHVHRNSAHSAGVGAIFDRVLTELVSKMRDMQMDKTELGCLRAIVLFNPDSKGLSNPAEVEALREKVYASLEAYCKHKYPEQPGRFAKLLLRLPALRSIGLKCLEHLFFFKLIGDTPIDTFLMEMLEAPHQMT
Chain of Estrogen receptor (Homo sapiens) (P03372 whole entry, looked up): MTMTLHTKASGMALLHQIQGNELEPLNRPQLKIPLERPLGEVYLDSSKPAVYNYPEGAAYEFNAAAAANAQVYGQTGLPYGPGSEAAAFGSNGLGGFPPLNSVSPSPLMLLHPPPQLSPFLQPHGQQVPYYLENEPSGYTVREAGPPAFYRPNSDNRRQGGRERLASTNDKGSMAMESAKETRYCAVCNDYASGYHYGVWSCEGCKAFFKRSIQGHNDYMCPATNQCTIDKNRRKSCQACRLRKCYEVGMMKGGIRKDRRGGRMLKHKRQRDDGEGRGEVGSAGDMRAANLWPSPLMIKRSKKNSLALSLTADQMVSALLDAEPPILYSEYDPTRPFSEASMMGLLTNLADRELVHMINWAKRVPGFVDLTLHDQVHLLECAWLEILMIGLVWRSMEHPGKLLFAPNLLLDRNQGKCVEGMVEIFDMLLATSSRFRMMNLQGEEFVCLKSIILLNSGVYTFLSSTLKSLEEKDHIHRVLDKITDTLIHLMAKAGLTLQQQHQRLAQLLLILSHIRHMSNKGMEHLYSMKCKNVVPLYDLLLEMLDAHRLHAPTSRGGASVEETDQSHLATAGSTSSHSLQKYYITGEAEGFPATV
Chain of Norway rat Vesicular Monoamine Transporter (VMAT2), neurotransmitter transporter, Slc18a2 (gene 25549) (Q01827 whole entry, looked up): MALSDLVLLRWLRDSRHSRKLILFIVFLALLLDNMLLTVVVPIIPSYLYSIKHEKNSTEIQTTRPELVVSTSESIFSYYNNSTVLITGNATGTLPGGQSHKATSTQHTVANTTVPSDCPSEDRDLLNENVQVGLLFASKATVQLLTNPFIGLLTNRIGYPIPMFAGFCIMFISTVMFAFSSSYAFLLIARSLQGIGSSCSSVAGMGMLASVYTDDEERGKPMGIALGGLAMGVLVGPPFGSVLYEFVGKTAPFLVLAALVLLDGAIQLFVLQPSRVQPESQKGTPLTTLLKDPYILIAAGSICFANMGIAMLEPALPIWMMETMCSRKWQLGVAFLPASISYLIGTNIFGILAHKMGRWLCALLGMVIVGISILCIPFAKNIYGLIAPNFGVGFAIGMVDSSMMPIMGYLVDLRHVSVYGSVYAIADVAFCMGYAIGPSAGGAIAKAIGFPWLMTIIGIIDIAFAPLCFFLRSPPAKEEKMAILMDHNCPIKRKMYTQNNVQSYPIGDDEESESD
Chain of Peroxisome proliferator-activated receptor gamma (Homo sapiens) (P37231 whole entry, looked up, the tested form may be a part): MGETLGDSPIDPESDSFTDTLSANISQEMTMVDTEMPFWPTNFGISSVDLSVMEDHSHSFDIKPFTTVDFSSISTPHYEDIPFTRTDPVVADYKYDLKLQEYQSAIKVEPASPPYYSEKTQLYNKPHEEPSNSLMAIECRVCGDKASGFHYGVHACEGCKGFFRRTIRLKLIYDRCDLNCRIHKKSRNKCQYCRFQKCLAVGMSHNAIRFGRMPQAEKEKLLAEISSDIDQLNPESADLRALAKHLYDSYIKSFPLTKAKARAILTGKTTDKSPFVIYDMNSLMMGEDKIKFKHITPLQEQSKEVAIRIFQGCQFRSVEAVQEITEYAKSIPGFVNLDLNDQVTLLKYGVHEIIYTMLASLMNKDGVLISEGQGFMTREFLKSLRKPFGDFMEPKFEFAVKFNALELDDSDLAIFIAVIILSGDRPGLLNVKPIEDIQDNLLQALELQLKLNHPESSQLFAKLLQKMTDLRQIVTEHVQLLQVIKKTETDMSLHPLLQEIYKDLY
Chain of human Norepinephrine Transporter (NET), SLC6A2 (gene 6530) (P23975 whole entry, looked up): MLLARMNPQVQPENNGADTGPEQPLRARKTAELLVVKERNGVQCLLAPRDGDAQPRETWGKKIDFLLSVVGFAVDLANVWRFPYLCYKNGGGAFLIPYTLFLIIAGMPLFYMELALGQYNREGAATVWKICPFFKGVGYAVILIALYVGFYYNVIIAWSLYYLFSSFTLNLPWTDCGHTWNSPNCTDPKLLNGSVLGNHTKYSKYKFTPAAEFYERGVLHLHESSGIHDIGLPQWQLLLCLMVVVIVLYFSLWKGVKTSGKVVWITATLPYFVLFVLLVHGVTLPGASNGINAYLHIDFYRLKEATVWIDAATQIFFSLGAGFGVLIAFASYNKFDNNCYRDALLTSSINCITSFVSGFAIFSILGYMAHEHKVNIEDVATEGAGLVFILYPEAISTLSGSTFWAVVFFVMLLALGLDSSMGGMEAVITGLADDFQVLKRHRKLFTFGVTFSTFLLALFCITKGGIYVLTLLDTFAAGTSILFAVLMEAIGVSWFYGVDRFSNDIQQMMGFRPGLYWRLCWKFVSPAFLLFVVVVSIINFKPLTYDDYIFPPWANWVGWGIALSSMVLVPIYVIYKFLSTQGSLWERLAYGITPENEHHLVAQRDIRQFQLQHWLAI
Chain of mouse Estrogen Receptor alpha (Era), Esr1 (gene 13982) (P19785 whole entry, looked up): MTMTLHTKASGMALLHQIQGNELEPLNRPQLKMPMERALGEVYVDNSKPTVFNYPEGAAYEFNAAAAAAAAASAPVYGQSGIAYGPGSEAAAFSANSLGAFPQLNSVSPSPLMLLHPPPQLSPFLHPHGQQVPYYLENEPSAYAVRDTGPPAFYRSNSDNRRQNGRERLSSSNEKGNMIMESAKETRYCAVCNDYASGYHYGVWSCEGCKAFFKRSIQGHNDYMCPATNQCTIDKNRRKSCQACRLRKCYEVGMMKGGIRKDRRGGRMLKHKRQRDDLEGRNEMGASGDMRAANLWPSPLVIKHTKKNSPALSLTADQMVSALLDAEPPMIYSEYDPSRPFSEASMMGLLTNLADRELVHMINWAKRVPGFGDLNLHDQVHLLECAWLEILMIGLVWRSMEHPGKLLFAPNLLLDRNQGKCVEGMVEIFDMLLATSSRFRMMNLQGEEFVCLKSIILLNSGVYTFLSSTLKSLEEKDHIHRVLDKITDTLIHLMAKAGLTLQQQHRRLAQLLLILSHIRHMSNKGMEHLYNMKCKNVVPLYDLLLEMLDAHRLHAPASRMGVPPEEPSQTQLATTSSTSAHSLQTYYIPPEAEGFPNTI
Chain of Estrogen receptor beta (Homo sapiens) (Q92731 whole entry, looked up, the tested form may be a part): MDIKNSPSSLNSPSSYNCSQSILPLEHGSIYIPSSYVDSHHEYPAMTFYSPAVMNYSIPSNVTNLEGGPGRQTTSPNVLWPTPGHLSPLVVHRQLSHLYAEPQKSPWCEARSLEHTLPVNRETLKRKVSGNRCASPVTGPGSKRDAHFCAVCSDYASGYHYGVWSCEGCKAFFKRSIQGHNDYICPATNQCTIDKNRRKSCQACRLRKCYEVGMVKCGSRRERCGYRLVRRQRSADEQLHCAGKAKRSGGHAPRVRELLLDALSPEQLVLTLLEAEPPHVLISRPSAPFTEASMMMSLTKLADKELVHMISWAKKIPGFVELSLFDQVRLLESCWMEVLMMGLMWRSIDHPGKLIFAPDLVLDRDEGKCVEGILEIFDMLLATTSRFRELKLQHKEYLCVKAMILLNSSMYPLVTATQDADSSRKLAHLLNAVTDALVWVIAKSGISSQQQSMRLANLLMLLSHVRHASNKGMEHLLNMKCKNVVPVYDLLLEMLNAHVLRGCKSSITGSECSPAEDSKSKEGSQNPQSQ
Chain of Bile acid receptor (Homo sapiens) (Q96RI1 whole entry, looked up, the tested form may be a part): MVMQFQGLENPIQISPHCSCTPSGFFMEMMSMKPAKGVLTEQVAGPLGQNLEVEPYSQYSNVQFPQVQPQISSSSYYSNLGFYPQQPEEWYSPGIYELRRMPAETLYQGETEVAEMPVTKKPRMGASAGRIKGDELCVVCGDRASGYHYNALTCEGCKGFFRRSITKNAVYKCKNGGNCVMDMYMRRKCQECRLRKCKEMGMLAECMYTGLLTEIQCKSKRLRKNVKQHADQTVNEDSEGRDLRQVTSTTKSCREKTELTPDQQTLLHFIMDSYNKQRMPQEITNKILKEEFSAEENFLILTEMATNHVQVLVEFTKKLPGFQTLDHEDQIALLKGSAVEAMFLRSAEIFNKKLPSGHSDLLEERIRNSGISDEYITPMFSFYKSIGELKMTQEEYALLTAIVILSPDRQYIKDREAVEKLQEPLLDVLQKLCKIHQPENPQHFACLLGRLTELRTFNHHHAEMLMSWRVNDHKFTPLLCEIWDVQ

In the case of `CCCCCCCCCCCCN(C)C`, the compound was classed as inactive in assay [1], in assay [2], in assay [3], in assay [4], in assay [5] and in assay [6]. In addition, the compound was called inactive in assay [7], in [8], in assay [9], in assay [10], in assay [11] and in assay [12]. In addition, the compound was called inactive in assay [13], in assay [14], in assay [15] and in assay [16].
For `Cc1ccc(OP(=O)(Oc2ccc(C)cc2C)Oc2ccc(C)cc2C)c(C)c1`, the AC50 in assay [2] is 1.47 µM (active).
For the compound `Oc1cc(Cl)c(Cl)cc1Cl`, the outcome in assay [1] and in [9] was inactive. Also, the AC50 in assay [2] was 10.8 µM (active); in [3] it was 75.1 µM (active); in [8], 81.6 µM (active) and 83.4 µM (active).
As for `CC(C)(C1CCC(O)CC1)C1CCC(O)CC1` (stereo not drawn), the compound was classed as inactive in assay [17].
As for `COC(=O)c1cc(Oc2ccc(Cl)cc2Cl)ccc1[N+](=O)[O-]`, the compound was classed as inactive in [17].
Still for that read-out and setting: then `OCC(c1ccc(Cl)cc1)c1ccc(Cl)cc1`, with “inactive”.
Consider `CCCCCCCCCCCCc1cccc(S(=O)(=O)O)c1`, for which the concentration at half-maximal activity (AC50) in [2] was 18.7 µM (active). The compound was classed as inactive in assay [8].
On to `C=CC(=O)[O][Sn]([CH2]CCC)([CH2]CCC)[CH2]CCC`, for which, in assay [17], the outcome was inactive.
Turning to `CCOC(=O)CCN(SN(C)C(=O)Oc1cccc2c1OC(C)(C)C2)C(C)C`, in assay [2], the AC50 is 9.18 µM (active).
`N#Cc1ccccc1N`: the result in [2] was inactive.
In the case of `BrCC(Br)c1ccccc1` (stereo not drawn), the result in assay [2] was inactive.
As for `O=C(N[C@H]1CN2CCC1CC2)c1ccc2c(c1)OCCO2`, the result in assay [1], in assay [3], in assay [8], in assay [18] and in [9] was inactive.
For the compound `N#CCCC(Br)(C#N)CBr` (stereo not drawn), the result in assay [2], in [4], in assay [5], in assay [8] and in [9] was inactive. The AC50 in assay [3] is 11.9 µM (active).
As to `Oc1cccc(-c2ccccc2)c1`, the outcome in assay [1], in [2], in assay [10], in [12], in assay [13] and in assay [14] was inactive. Further, the outcome in [15] and in assay [16] was inactive. Further, the AC50 in [11] was 9.06 µM (active).
As to `CCOC(=O)C(SP(=S)(OC)OC)c1ccccc1` (stereo not drawn), in assay [2], the concentration at half-maximal activity (AC50) was 9.9 µM (active).
In the case of `Nc1ccc(Br)cc1`, the compound was called inactive in [17].

A word on the AC50: it is the concentration at which the activity in the assay is half-maximal.
